Measured values from PubChem BioAssay AID1565 (Sanford-Burnham Center for Chemical Genomics, 2009).
Screen size: about 290,000 compounds; about 3,200 (1.1%) were called active. Cut-off read from the data, not from the text of the source: active = inhibition above about 60%; inactive = the rest. For the sample, actives were picked, then their nearest neighbours and some compounds at random.

Target: Phosphoethanolamine/phosphocholine phosphatase (Homo sapiens) (UniProt Q8TCT1)
Experiment: PubChem AID 1565
Settings: recombinant PHOSPHO1, absorbance phosphatase assay; at 13.3 µM; active compounds read high

Sequence of Phosphoethanolamine/phosphocholine phosphatase (Homo sapiens) (Q8TCT1 whole entry, looked up): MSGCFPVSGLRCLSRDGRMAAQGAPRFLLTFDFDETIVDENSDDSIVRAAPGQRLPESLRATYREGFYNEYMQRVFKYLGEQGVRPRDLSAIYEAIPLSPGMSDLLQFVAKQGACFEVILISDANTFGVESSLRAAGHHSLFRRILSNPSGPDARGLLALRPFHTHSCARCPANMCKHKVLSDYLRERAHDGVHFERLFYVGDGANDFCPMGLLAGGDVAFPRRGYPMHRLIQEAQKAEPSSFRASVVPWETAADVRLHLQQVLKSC

SMILES	inhibition
O=C(c1ccccc1)c1ccc(C(=O)N2CCN(c3ccccc3)CC2)cc1	70.6% (active)
Cn1c(-c2ccc(F)cc2)cnc1SCC(=O)NNC(=O)Cc1ccccc1	10.2% (inactive)
Cc1nn(C(C)C(=O)NCCC2=CCCCC2)c(=O)c2nn(-c3ccccc3)c(C)c12 (stereo not drawn)	54.1% (inactive)
Cn1cc(S(=O)(=O)Nc2ccc(Cl)cc2Cl)c(=O)n(C)c1=O	20.2% (inactive)
Cc1onc(-c2ccccc2)c1C(=O)NNC(=S)NC(=O)c1ccc(F)cc1	-4.5% (inactive)
O=c1[nH]c2ccc(S(=O)(=O)N3CCCC3)cc2[nH]1	39.1% (inactive)
CCOc1cc(C(=S)N2CCOCC2)ccc1O	96.3% (active)
CCc1ccc(N(C(=O)c2csnn2)C(C(=O)NC2CCCCC2)c2ccncc2)cc1 (stereo not drawn)	41.6% (inactive)
Cc1ccc2nc(-c3ccc(NC(=O)c4cccnc4)cc3)oc2c1	30.4% (inactive)
Cc1nnc(SCC(=O)Nc2ccc(S(=O)(=O)Nc3ccc(Cl)nn3)cc2)s1	7.5% (inactive)
CCN1CCN(C(c2cccnc2)c2cc(Cl)c3cccnc3c2O)CC1 (stereo not drawn)	98.8% (active)
C=CCn1c(-c2ccccc2OCC)n[nH]c1=S	-30.9% (inactive)
CCCc1ccc(OCC(=O)NNC(=S)NC(=O)c2ccco2)cc1	96.9% (active)
Cc1ccccc1OCC(=O)NNC(=O)c1cc(S(=O)(=O)N(C)C)ccc1N1CCCC1	33.4% (inactive)
COc1ccc(-n2c(-c3ccc(OC)c(OC)c3)n[nH]c2=S)cc1	-135% (inactive)
O=C(NNC(=S)NC(=O)c1cn(-c2ccccc2)nc1-c1ccccc1)c1ccncc1	80.9% (active)
CCOC(=O)C1=C(C)Nc2sc(C(=O)c3ccc(Br)cc3)c(N)c2C1c1ccc(C(=O)OC)cc1 (stereo not drawn)	38.2% (inactive)
CCOC(=O)c1ccc(Nc2cc(C)nc3nc(C)nn23)cc1	-1.2% (inactive)
Cc1cccc(N(C)C(=O)c2cc(S(=O)(=O)N3CCCCC3)c[nH]2)c1	25.4% (inactive)
CCOC(=O)Cc1csc(NC(=O)CSc2nnc(-c3cccnc3)n2Cc2ccco2)n1	17.3% (inactive)
Cc1ccc(N(CC(=O)NCC2CCCO2)C(=O)CNS(=O)(=O)c2ccc(Cl)cc2)cc1 (stereo not drawn)	32.5% (inactive)
O=C(C1CCCN(S(=O)(=O)c2ccc([N+](=O)[O-])cc2)C1)N1CCCCC1 (stereo not drawn)	52.6% (inactive)
CC(C)CCOc1ccc(C(=O)C[N+]2(C)CCOCC2)cc1	90.6% (active)
COc1ccccc1C1/C(=C(/O)c2ccc(OC(C)C)cc2)C(=O)C(=O)N1c1cc(C)on1 (stereo not drawn)	-55.7% (inactive)

SMILES	inhibition
O=C(Nc1ccc([N+](=O)[O-])cc1)OCCc1ccccn1	17.9% (inactive)
COc1cc(OC)c(C2=NOC(C(=O)Nc3c(C)n(C)n(-c4ccccc4)c3=O)C2)cc1Cl (stereo not drawn)	64.2% (active)
O=C(Nc1ccc(C(=O)NCc2ccccc2Cl)cc1)C1=CSCCO1	37.5% (inactive)
O=C(CC(c1ccccc1)c1ccccc1)NCC(O)c1ccc([N+](=O)[O-])cc1 (stereo not drawn)	12% (inactive)
COC(=O)c1sc(=S)n(-c2ccc(Cl)cc2)c1C	-2.1% (inactive)
CSCC[C@H](NC(=O)N1CCn2c1nc1ccccc12)C(=O)NC1CCCCC1	35.5% (inactive)
Cc1nonc1NC(=O)c1oc2ccccc2c1C	24% (inactive)
CCn1c(SCCC(C)C)nnc1-c1c[nH]c2ccccc12	0.7% (inactive)
Nc1nnc(SCn2nnc3ccccc3c2=O)s1	16.1% (inactive)
CC(=O)N1c2ccc(S(=O)(=O)N3CCCC(C(=O)Nc4ccc(C)cc4C)C3)cc2CC1C (stereo not drawn)	25.4% (inactive)
O=C(CC1SC(=Nc2ccccc2F)N(CCN2CCOCC2)C1=O)Nc1ccc(F)cc1F (stereo not drawn)	64.7% (active)
CCCc1ccc(OCCNC(=O)c2ccco2)cc1	41.8% (inactive)
CC(=O)OCc1cc2cc(C)ccc2[nH]c1=O	-4.1% (inactive)
O=S(=O)(NCc1ccccc1)c1ccc(S(=O)(=O)N2CCCC2)cc1	3.4% (inactive)
Cc1ccc(S(=O)(=O)c2nnn3c2nc(N2CCN(c4ccccn4)CC2)c2ccccc23)cc1	14.6% (inactive)
CCc1ccc(NC(=O)C(=O)NNC(=O)c2cccs2)cc1	44.9% (inactive)
COc1ccc(C(=O)NCCn2nc(C)cc2C)cc1OC1CCN(C(C)=O)CC1	19.2% (inactive)
CN1CCN(/N=C/c2ccc(-c3ccc([N+](=O)[O-])cc3)o2)CC1	17.9% (inactive)
Cc1cccc(NC(=O)c2sc3nc4c(c(-c5ccco5)c3c2N)CCC4)c1	67.5% (active)
O=C(CSc1nnc(-c2cccnc2)n1Cc1ccco1)c1ccc(Cl)cc1	79.6% (active)
C=CCn1c(-c2sc(-c3ccccc3)nc2C)n[nH]c1=S	27.7% (inactive)
CNC(=O)C1CCN(S(=O)(=O)c2c(C)noc2/C=C/c2cccc(C)c2)CC1	34.4% (inactive)
CC(=O)OCCN(CCCn1c(-c2ccncc2)nc2ccccc21)c1nc(-c2ccc(C)cc2)cs1	20.2% (inactive)
COc1ccc(NS(=O)(=O)c2ccc3oc(SCC(N)=O)nc3c2)cc1	6.3% (inactive)

SMILES	inhibition
CCOc1ccccc1N1CCN(C(=O)c2ccc3[nH]c(C)c(C)c3c2)CC1	18.1% (inactive)
O=C(Nc1cn(-c2ccccc2)nc1-c1ccccc1)c1ccccc1	-2.5% (inactive)
O=C(c1cccc(F)c1)N1CCC(O)(c2cccnc2)CC1	36.6% (inactive)
N#Cc1ccc(C2N=C(c3ccccc3)NO2)cc1 (stereo not drawn)	30.4% (inactive)
O=C(C[C@H]1C(=O)N(c2ccc(F)c(F)c2)C[C@@H]1Cc1ccccc1)Nc1ccccc1	-7.3% (inactive)
OC(COc1ccc2ccccc2c1)CN1CCOCC1 (stereo not drawn)	8% (inactive)
CC(NC(=O)CSc1nc2c(cc1C#N)CN(C)CC2)c1ccccc1 (stereo not drawn)	95.3% (active)
COC(=O)c1ccc(CNC(=O)C2CCC(=O)N(Cc3ccccn3)C2)cc1 (stereo not drawn)	11.9% (inactive)
CCOC(=O)N1CCN(CCC(=O)Nc2ccccc2)CC1	44.4% (inactive)
COc1ccc2cc(C(=O)C3CCCN(C(=O)c4sc(C)nc4C)C3)ccc2c1 (stereo not drawn)	22.6% (inactive)
Cc1cccc(-n2c(N)c(C(=O)N3CCN(C)CC3)sc2=S)c1	83.6% (active)
Cc1c(CCC(=O)O)c(=O)oc2cc(OCc3ccc(Br)cc3)ccc12	4.7% (inactive)
CC(C)CC(CCc1ccccc1)OS(N)(=O)=O (stereo not drawn)	4% (inactive)
CC1(C)NC(=O)N(CC(=O)Nc2cc(C(F)(F)F)cc(C(F)(F)F)c2)C1=O	24% (inactive)
CN(C(=O)CC1C(=O)NCCN1Cc1ccc2ccccc2c1)C1CCOCC1 (stereo not drawn)	9% (inactive)
O=C1CC(Sc2ncn[nH]2)C(=O)N1c1ccccc1 (stereo not drawn)	97.9% (active)
OCCN1CCN(C(=S)c2ccc(-c3ccccc3)cc2)CC1	71.4% (active)
Cc1c(Cl)cccc1NC(=O)CCC(=O)N/N=C/c1ccco1	32.7% (inactive)
Cc1ccc(S(=O)(=O)Nc2nc3ccccc3nc2N2CCc3ccccc3C2)cc1	10.5% (inactive)
CSCCC(NC(=O)c1ccc(=O)n(C)n1)c1nc2ccccc2[nH]1 (stereo not drawn)	79.8% (active)
Cc1ccc(S(=O)(=O)N2CCN(C(=O)N3CCOCC3)CC2)c(C)c1	-7.3% (inactive)
CC(Oc1ccc2ccccc2c1)C(=O)NNC(=S)NC(=O)c1ccco1 (stereo not drawn)	96.9% (active)
CCCn1c(=O)c(C(=O)Nc2cc(C)ccn2)c(O)c2ccccc21	-7.8% (inactive)
CC(=O)c1ccc(OCCN2CCOCC2)cc1	-11.5% (inactive)

SMILES	inhibition
CC1CC(C)CN(c2ccc(S(=O)(=O)N3CCOCC3)cc2)C1 (stereo not drawn)	33.4% (inactive)
COc1ccc(C(=O)N2CCCN(C)CC2)c(OC)c1	-0.8% (inactive)
O=C(O)CC1(CC(=O)Nc2cccc(C(F)(F)F)c2)CCCC1	24% (inactive)
Cc1ccc(S(=O)(=O)N/N=C\c2cc3c(cc2[N+](=O)[O-])OCO3)cc1	-27.6% (inactive)
Cc1nn(C)cc1C(=O)NNC(=S)Nc1ccc(Cl)cc1	97.7% (active)
CCCCC(=O)Nc1ccccc1N1CCN(c2ccc(F)cc2)CC1	-152% (inactive)
S=c1[nH]nc(-c2cccs2)n1/N=C/c1cccs1	56.2% (inactive)
O=S(=O)(/C=C/c1ccccc1)N1CCNCC1	37% (inactive)
CCn1cc(/C=C(\NC(=O)c2cc(OC)c(OC)c(OC)c2)C(=O)N2CCN(C)CC2)c2ccccc21	49.6% (inactive)
CCc1ccc(NC(=O)CSc2nnc(-c3cnccn3)n2Cc2ccco2)cc1	1.3% (inactive)
Cc1cc(OCc2cc(C(=O)NCc3cc(C(C)C)no3)no2)cc(C)c1Cl	22.6% (inactive)
O=C(Cn1ncc2c3ccccc3n(Cc3ccccc3)c2c1=O)NCc1ccccn1	-6.3% (inactive)
COc1ccc(CCNC(=O)CN2C(=O)CCSc3ccccc32)c(OC)c1	6.9% (inactive)
CN(C(=O)c1cccc([N+](=O)[O-])c1)c1ccccc1C(=O)NCc1ccccc1	61% (active)
C[N+]1(CCNC(=O)/C=N/O)CCCCC1	91.1% (active)
Cc1cc(NC(=O)c2ccccc2C)no1	19.1% (inactive)
Cc1nn(C)cc1CNC(=O)Nc1ccc(Cl)cc1	8% (inactive)
CCC(NC(=O)c1cc(COc2ccc(F)c(F)c2)on1)c1ccncc1 (stereo not drawn)	21.8% (inactive)
Cc1ccc(CC2C(=O)N(c3ccc(F)cc3)C(=O)C2C)cc1 (stereo not drawn)	-2.6% (inactive)
COc1ccc(-n2cnnc2SCC(=O)Nc2cccc([N+](=O)[O-])c2)cc1	-3.1% (inactive)
CC(C)c1ccc(S(=O)(=O)NC2CCCC2)cc1	24% (inactive)
